Activity calls are given as the source filed them.

The nature of assay [1]: optical density shifts of acrAB sulA E. coli – strain DRC41, OD650, 48 h, E. coli filamentation inducer project, primary screen (AID 1152).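 Note: E. coli MC1000 strain DRC41 lacking acrAB efflux pump and sulA.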 As to conditions: higher = more signal, called active from +8 up or from −8 down.
A short description of assay [2]: probe aLefty1 binding on compound microarray – biochemical, small-molecule microarray, 635/667 nm fluorescence, primary screen (AID 1153).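 Note: score merges spot fluorescence with signal-to-noise ratio from the scanned slide images.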 As to conditions: higher = more signal.
A short description of assay [3]: plasmodial surface anion channel blockers, osmotic lysis – cell-based, P. falciparum Indochina, OD700, 1 h, primary screen (AID 1154). The following applies: P. falciparum Indochina infected RBC osmotic lysis, higher = more signal, called active from +8 up or from −8 down.
Assay [4] can be described thus: plasmodial surface anion channel blockers, osmotic lysis – cell-based, P. falciparum Indochina, OD700, 2 h, primary screen (AID 1155).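 Note: lysis reports solute entry through the parasite surface anion channel PSAC.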 The following applies: P. falciparum Indochina infected erythrocytes, higher = more signal, called active from +8 up or from −8 down.
A short description of assay [5]: changes in parasitized red cell lysis, either direction – P. falciparum Indochina, OD700, 3 h, PSAC antagonist project, primary screen (AID 1156). As to conditions: P. falciparum-infected erythrocytes, osmotic lysis, higher = more signal, called active from +8 up or from −8 down.
A short description of assay [6]: plasmodial surface anion channel blockers, osmotic lysis – cell-based, P. falciparum Indochina, OD700, 18 h, primary screen (AID 1157). As to conditions: P. falciparum Indochina infected erythrocytes, osmotic lysis OD700, 18 h; higher = more signal, called active from +8 up or from −8 down.
A short description of assay [7]: S6 kinase pathway phospho-S6 level changes – cell-based, A549, cytoblot, luminescence, serum-stimulated, primary screen (AID 1158).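 Note: serum-stimulated A549 lung adenocarcinoma cells; signal is phosphorylated S6 detected by cytoblot immunostaining with HRP secondary.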 The following applies: 5 h, higher = more signal.
The target in assay [8] is NADPH oxidase 2 (Homo sapiens) (UniProt P04839). Kind of assay: compounds shifting NOX2 Amplex Red fluorescence – cell-based, HEK293-NOX2, PMA-stimulated, NOX inhibitor project, primary screen (AID 1159). Note: test concentration not given here. As to conditions: 45 min, higher = more signal, called active from +8 up or from −8 down.
Chain of NADPH oxidase 2 (Homo sapiens) (P04839 whole entry, looked up): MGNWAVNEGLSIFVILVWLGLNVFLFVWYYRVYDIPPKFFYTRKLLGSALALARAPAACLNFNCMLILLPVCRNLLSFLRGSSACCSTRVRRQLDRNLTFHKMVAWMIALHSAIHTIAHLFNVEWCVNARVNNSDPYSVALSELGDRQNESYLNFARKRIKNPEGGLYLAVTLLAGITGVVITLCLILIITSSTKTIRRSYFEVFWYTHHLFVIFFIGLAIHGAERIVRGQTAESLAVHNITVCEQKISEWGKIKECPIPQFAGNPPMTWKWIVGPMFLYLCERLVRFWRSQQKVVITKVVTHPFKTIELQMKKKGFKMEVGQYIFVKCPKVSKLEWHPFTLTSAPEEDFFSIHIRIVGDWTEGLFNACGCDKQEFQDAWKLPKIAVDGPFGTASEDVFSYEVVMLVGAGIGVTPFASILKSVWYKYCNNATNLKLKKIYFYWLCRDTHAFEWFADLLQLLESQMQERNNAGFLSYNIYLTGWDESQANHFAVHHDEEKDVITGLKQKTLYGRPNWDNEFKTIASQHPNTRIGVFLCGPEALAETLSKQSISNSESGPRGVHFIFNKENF
In assay [9] the target is NADPH oxidase 4 (Homo sapiens) (UniProt Q9NPH5). Briefly: compounds shifting NOX4 Amplex Red fluorescence – cell-based, HEK293-NOX4, tetracycline-induced, NOX inhibitor project, primary screen (AID 1160). As to conditions: HEK293-NOX4, Amplex Red H2O2 fluorescence, 45 min; higher = more signal, called active from +8 up or from −8 down.
Chain of NADPH oxidase 4 (Homo sapiens) (Q9NPH5 whole entry, looked up): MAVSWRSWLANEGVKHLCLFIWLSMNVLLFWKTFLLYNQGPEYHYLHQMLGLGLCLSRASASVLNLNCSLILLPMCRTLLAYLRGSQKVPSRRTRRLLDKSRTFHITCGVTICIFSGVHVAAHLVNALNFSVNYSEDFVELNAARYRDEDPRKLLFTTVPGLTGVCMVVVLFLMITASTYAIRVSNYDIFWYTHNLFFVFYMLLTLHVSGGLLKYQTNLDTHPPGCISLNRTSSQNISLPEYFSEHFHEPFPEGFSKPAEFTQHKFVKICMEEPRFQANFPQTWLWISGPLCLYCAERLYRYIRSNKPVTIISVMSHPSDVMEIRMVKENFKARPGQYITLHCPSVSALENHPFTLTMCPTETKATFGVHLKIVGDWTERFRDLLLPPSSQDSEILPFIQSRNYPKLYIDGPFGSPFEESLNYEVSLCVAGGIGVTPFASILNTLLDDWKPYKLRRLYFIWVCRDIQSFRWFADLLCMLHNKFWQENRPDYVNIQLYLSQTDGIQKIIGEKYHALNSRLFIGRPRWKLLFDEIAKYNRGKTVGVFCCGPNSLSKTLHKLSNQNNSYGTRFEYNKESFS
Assay [10] addresses NADPH oxidase 5 (Homo sapiens) (UniProt Q96PH1). Kind of assay: compounds shifting NOX5 Amplex Red fluorescence – cell-based, HEK293-NOX5, NOX inhibitor project, primary screen (AID 1161). The following applies: HEK293-NOX5, ionomycin, 45 min, higher = more signal.
A short description of assay [11]: compound effects on lung adenocarcinoma cell viability – A549, calcein-AM fluorescence, 48 h, basal, profiling panel (AID 1162). Note: test concentration not given here. The following applies: higher = more signal.
Assay [12] in a line: compound effects on differentiated 3T3-L1 adipocyte viability – cell-based, 3T3-L1 adipocytes, calcein-AM fluorescence, 48 h, basal, profiling panel (AID 1163). Note: test concentration not given here. As to conditions: 3T3-L1 adipocytes viability, higher = more signal.
Assay [13] can be described thus: compound effects on hepatocellular carcinoma cell viability – HepG2, calcein-AM fluorescence, 48 h, basal, profiling panel (AID 1164). Note: test concentration not given here. The following applies: higher = more signal.
Assay [14] can be described thus: compound effects on multiple myeloma cell viability – MM1S, calcein-AM fluorescence, 48 h, basal, profiling panel (AID 1165).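 Note: viability of MM1S multiple myeloma cells under basal unstimulated conditions; test concentration not given here.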 The following applies: higher = more signal.
Assay [15] in a line: calcein-AM signal in unstimulated myeloma cells – cell-based, calcein-AM fluorescence, 48 h, PK04 Diversity Set, profiling panel (AID 1166).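 Note: cells grown under basal conditions without added stimulus; test concentration not given here.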 The following applies: RPMI8226 myeloma viability, higher = more signal.
The nature of assay [16]: JC-1 mitochondrial signal, unstimulated HepG2 cells – cell-based, JC-1 fluorescence, 24 h, 100 nL compound, profiling panel (AID 1167). Note: test concentration not given here. As to conditions: HepG2 mitochondrial potential, higher = more signal.
Assay [17] can be described thus: JC-1 mitochondrial signal, unstimulated adipocytes – cell-based, JC-1 fluorescence, 3T3-L1 adipocytes, 24 h, 100 nL compound, profiling panel (AID 1168). Note: test concentration not given here. As to conditions: JC-1 mitochondrial fluorescence, higher = more signal, called active from +8 up or from −8 down.
The nature of assay [18]: JC-1 mitochondrial signal, unstimulated myeloma cells – cell-based, JC-1 fluorescence, RPMI8226, 24 h, 100 nL compound, profiling panel (AID 1169). Note: test concentration not given here. The following applies: JC-1 mitochondrial potential fluorescence, higher = more signal.
Assay [19] can be described thus: JC-1 mitochondrial signal, unstimulated MM1S myeloma – cell-based, JC-1 fluorescence, 24 h, 100 nL compound, profiling panel (AID 1170). Note: test concentration not given here. As to conditions: MM1S mitochondrial potential, higher = more signal.
A short description of assay [20]: resazurin metabolic signal in A549 cells – cell-based, resazurin fluorescence, 24 h, PK04 Diversity Set, profiling panel (AID 1171). Note: test concentration not given here. The following applies: A549 viability, higher = more signal, called active from +8 up or from −8 down. (In general: Alamar Blue is a resazurin reagent that responds to reducing activity.)

Chain of NADPH oxidase 5 (Homo sapiens) (Q96PH1 whole entry, looked up): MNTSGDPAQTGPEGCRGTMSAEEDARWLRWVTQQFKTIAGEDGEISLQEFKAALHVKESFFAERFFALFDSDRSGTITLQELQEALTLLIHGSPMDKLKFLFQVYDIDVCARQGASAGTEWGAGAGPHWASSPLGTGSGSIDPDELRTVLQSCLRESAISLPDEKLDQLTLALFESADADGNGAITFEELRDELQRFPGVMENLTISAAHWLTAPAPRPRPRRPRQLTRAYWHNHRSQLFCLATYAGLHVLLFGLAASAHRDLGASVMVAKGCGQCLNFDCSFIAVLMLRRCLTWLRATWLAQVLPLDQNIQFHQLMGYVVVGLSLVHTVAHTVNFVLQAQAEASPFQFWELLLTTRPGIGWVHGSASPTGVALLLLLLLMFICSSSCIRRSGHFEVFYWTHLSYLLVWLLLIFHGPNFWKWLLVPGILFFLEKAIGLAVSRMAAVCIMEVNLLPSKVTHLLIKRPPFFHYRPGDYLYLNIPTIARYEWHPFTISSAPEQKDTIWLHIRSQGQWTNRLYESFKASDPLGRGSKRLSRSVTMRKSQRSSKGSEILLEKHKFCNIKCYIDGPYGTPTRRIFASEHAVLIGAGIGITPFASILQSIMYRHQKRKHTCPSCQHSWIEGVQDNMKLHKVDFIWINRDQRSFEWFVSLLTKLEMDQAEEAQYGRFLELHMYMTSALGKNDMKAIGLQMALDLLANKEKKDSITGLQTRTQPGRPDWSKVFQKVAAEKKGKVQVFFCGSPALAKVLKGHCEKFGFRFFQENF

As to `CCC#CCN(Cc1ccccc1Br)[C@H](/C=C/c1ccccc1)[C@@H](O)Cc1ccccc1`, the z-score in assay [1] was 0.625 (inactive); in assay [3], 1.79 (inactive); in [4] it was 1.15 (inactive); in assay [5], -0.696 (inactive); in [6], 0.475 (inactive); in assay [7], -0.218. Further, the z-score is -0.267 (inactive) in [8]; 0.0785 (inactive) in assay [9]; -0.41 in assay [10]; 0.178 in assay [11]; -0.0581 in assay [12]; -0.124 in [13]. Moreover, the z-score in [14] is -0.227; in assay [15], -2.42; in assay [16], -2.35; in assay [17], -1.44 (inactive); in assay [18], -0.608; in assay [19] it was -0.32. Further, the z-score in assay [20] was 1.36 (inactive). Besides, the composite z-score in [2] is -0.0035.
Take `COc1ccc(-c2cc3c(c(-c4ccccc4)n2)[Si](C(C)C)(C(C)C)O[C@H]3c2ccccc2)cn1`: the z-score in assay [1] was -1.27 (inactive); in assay [3] it was 1.71 (inactive); in [4], 0.489 (inactive); in [5] it was -0.479 (inactive); in assay [6], -0.183 (inactive); in [7], -0.442. Also, the z-score was 0.601 (inactive) in assay [8]; 0.451 (inactive) in [9]; 0.929 in assay [10]; 0.705 in [11]; -0.263 in assay [12]; 0.674 in [13]. Moreover, the z-score in assay [14] is -1.48; in [15] it was -1.85; in assay [16], -1.57; in assay [17], -0.739 (inactive); in assay [18], -0.707; in assay [19], -0.225. The z-score in assay [20] is 1.51 (inactive). Further, the composite z-score in assay [2] was -0.147.
Regarding `CC(=O)Nc1ccc([C@H]2[C@H](C)CC[C@H]3C(=O)N4[C@@H](CC[C@@H](C)[C@@H]4c4ccc(NC(C)=O)cc4)C(=O)N32)cc1`, the z-score in assay [1] is -0.929 (inactive); in [3], 1.91 (inactive); in [4], 0.586 (inactive); in assay [5], 0.699 (inactive); in [6], 0.32 (inactive); in assay [7], -0.164. The z-score in assay [8] is 0.0427 (inactive); in assay [9] it was 1.25 (inactive); in assay [10], 0.198; in assay [11] it was 1.04; in assay [12], 1.1; in assay [13], 0.277. For the same compound, the z-score in [14] is -0.715; in [15], -0.439; in assay [16], -1.16; in assay [17], -0.183 (inactive); in assay [18], -0.365; in [19], -0.559. Besides, the z-score in assay [20] was 0.553 (inactive). In assay [2], the composite z-score is -0.045.
In the case of `C[C@H]1NC(=O)[C@@H](C)NC(=O)[C@@]23C(=O)N[C@@H](Cc4ccccc4)C2[C@H](C)[C@@]2(C)O[C@H]2C3/C=C/C/C=C\CNC1=O` (stereo not given in full), the z-score in assay [1] was 2.35 (inactive); in [3], 1.27 (inactive); in [4] it was 0.279 (inactive); in assay [5], 0.234 (inactive); in assay [6], 0.157 (inactive); in assay [7], 0.52. Further, the z-score in assay [8] is 0.248 (inactive); in assay [9], -0.848 (inactive); in [10], 0.442; in assay [11], 0.0575; in assay [12], 0.43; in assay [13], 0.205. The z-score in assay [14] is -0.0933; in assay [15], -0.0009; in assay [16], 1.24; in assay [17], 0.408 (inactive); in [18], -0.266; in assay [19], 1.66. For the same compound, the z-score in assay [20] is 0.381 (inactive). In addition, the composite z-score in assay [2] was -0.245.

Values taken from PubChem BioAssay.
